Assay results from the supplement of paper PMC6555819.

Assays:
Assay in all cases: PBM binding z-score (relative to random genomic background probes); higher = stronger binding; sequences stand for … in GC…GCGATTGACAGCGTAGAATGAAGG
[1] = tested on: FXR:RXRa (NR concentration 270 nM, RXRa partner concentration 90 nM)
Summary of the method: (§1)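 Regression normalization was applied to scanned fluorescence from custom Agilent 4×180K protein-binding microarrays. Before scanning, arrays were incubated 1 h with ligand-free nuclear receptor dimers, and binding was detected with antibodies against each partner (one per run). Binding z-scores use the random background probes as reference.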

[2] = tested on: LXRa:RXRa (NR concentration 270 nM, RXRa partner concentration 90 nM)
Summary of the method: as §1

[3] = tested on: LXRa homodimer (NR concentration 270 nM)
Summary of the method: as §1

[4] = tested on: LXRb:RXRa (NR concentration 270 nM, RXRa partner concentration 90 nM)
Summary of the method: as §1

[5] = tested on: LXRb homodimer (NR concentration 270 nM)
Summary of the method: as §1

[6] = tested on: PPARa:RXRa (NR concentration 270 nM, RXRa partner concentration 90 nM)
Summary of the method: as §1

[7] = tested on: PPARg:RXRa (NR concentration 180 nM, RXRa partner concentration 90 nM)
Summary of the method: as §1

[8] = tested on: PPARg:RXRa 270nM:90nM, anti-RXR (NR concentration 270 nM, RXRa partner concentration 90 nM)
Summary of the method: as §1

[9] = tested on: PPARg:RXRa 30nM:10nM, anti-RXR (NR concentration 30 nM, RXRa partner concentration 10 nM)
Summary of the method: as §1

[10] = tested on: PPARg:RXRa 90nM:30nM, anti-RXR (NR concentration 90 nM, RXRa partner concentration 30 nM)
Summary of the method: as §1

[11] = tested on: PPARg:RXRa DBDmut IVT, anti-RXR (DBD mutation: RXRa K156A/R161A, NR concentration 270 nM, RXRa partner concentration 90 nM)
Summary of the method: as §1

[12] = tested on: PPARg:RXRa IVT, anti-PPARg (NR concentration 270 nM, RXRa partner concentration 90 nM)
Summary of the method: as §1

[13] = tested on: PPARg DBDmut:RXRa IVT, anti-PPARg (DBD mutation: PPARg1 K132A/R137A, NR concentration 270 nM, RXRa partner concentration 90 nM)
Summary of the method: as §1

[14] = tested on: PPARg DBDmut IVT, anti-PPARg (DBD mutation: PPARg1 K132A/R137A, NR concentration 270 nM)
Summary of the method: as §1

[15] = tested on: PPARg homodimer (NR concentration 180 nM)
Summary of the method: as §1

[16] = tested on: PXR:RXRa (NR concentration 270 nM, RXRa partner concentration 90 nM)
Summary of the method: as §1

[17] = tested on: PXR homodimer (NR concentration 270 nM)
Summary of the method: as §1

[18] = tested on: RARa:RXR (NR concentration 270 nM, RXRa partner concentration 90 nM)
Summary of the method: as §1

[19] = tested on: RARa homodimer (NR concentration 270 nM)
Summary of the method: as §1

[20] = tested on: RARb:RXRa (NR concentration 270 nM, RXRa partner concentration 90 nM)
Summary of the method: as §1

Sequence	PBM binding z-score [1]	PBM binding z-score [2]	PBM binding z-score [3]	PBM binding z-score [4]	PBM binding z-score [5]	PBM binding z-score [6]	PBM binding z-score [7]	PBM binding z-score [8]	PBM binding z-score [9]	PBM binding z-score [10]	PBM binding z-score [11]	PBM binding z-score [12]	PBM binding z-score [13]	PBM binding z-score [14]	PBM binding z-score [15]	PBM binding z-score [16]	PBM binding z-score [17]	PBM binding z-score [18]	PBM binding z-score [19]	PBM binding z-score [20]
CTCGGAAGGTCGGTTGAGGTGAGTATACGGATAA	2.43	0.338	-0.673	0.113	-0.399	1.01	-0.0465	-0.0669	-0.473	-0.159	-0.598	0.491	-0.365	-0.461	0.527	1.84	-0.347	0.849	-0.2	1.89
TAGCCTAAGTCATTGGGCCAGTATAGTACGCATC	-0.205	-0.421	-0.659	-0.39	-0.339	-0.181	0.256	-0.24	-0.281	-0.391	-0.775	-0.00957	-0.0162	-1.02	-0.452	-0.441	-0.814	-0.394	-0.564	0.068
CCGAGCAGGCCAGGGTCACTCAAGCATTTCGCTT	2.23	1.75	-0.467	2.16	-1.08	2.97	0.393	1.19	-0.201	0.482	-0.216	0.461	-1.99	-1.55	1.51	2.78	-0.479	3.47	-0.256	2.65
TCTTGTAGATCAATATAGGTTAAGAAAGTGCGCT	0.801	2.72	0.469	1.28	0.58	1.97	0.81	2.09	3.36	2.56	2.95	2.98	1.55	1.13	0.797	1.67	0.304	1.4	1.22	0.676
TGAATGAGGTTAAAGATCATGGAACGTGGCGTCG	3.15	2.8	-0.213	1.93	-0.192	4.81	6.66	6.58	4.73	6.88	1.79	3.19	0.0999	-0.204	0.9	2.49	0.119	3.73	0.174	2.04
CAAACTAGGTCACGAAAGGTCAGAGTCGAATGAC	6.76	7.61	5.28	6.37	1.23	5.96	10.3	7.74	6.9	8.34	8.85	9.13	3.21	1.91	7.35	6.33	1.71	6.97	5.45	5.39
CGAACTAGGTCATTGACAGGACAGTGCATAGTAA	4.46	3.18	0.766	2.04	-0.0575	4.8	7.55	6.33	3.65	5.79	7.99	8.21	2.11	0.779	1.71	1.76	0.634	2.28	0.279	3.66
TCGAGTAGGTTAGGGGGATTCAGAATGGCGTCGA	0.594	0.704	0.047	2.05	5.63	1.63	1.42	3.21	2.01	2.69	2.93	3.21	2.69	5.71	1.41	1.2	0.466	0.482	0.665	1.19
ATCTCTAGGTAACCAAGTTCTGTGAATGCCGAAC	0.602	0.255	0.186	0.427	0.457	0.701	0.399	0.795	0.343	0.427	3.07	2.82	0.454	0.664	0.688	0.262	0.109	0.329	0.574	0.423
GCATATAGGTACTACAAGGTGAAAGTCCGATTGT	0.689	-0.132	-0.343	0.0572	-0.233	0.972	0.697	0.784	0.264	0.566	1.67	1.24	0.887	0.583	0.651	0.2	-0.351	1.36	-0.147	0.285
TCTTGTCGATCAGCAGGTTAAGAAAGCTGGCCAA	0.435	0.635	-0.135	0.381	0.00876	0.714	-0.663	1.47	2.63	1.91	1.61	0.358	-0.732	0.173	0.131	0.254	-0.436	0.75	-0.254	0.466
CGTCCAAGGTCTGAGAGGTCAGTGAATGCCGAGT	1.6	1.76	0.726	1.58	-0.51	2.29	-0.0569	0.729	-0.614	-0.154	0.28	0.77	-0.424	-1.57	1.81	2.94	1.65	2.79	0.0831	3.24
TCATATAGGTAAACAGGTGAAAGTACGTAAGTTA	1.36	1.03	0.233	1.26	0.199	2.74	4.09	4.04	4.33	4.17	4.97	4.72	2.79	1.19	1.65	0.938	0.715	1.22	1.42	0.779
TCTCGGAAGACACGAAGGTCAGAGCTTTCCAGAG	0.883	0.652	-0.454	0.74	-0.988	1.79	0.356	1.57	2.55	1.71	1.64	0.221	-0.344	-0.823	0.689	1.12	-0.144	1.53	-0.631	2.27
